Hits are enriched below; roughly 8.5% of the tested compounds scored in any of these assays.
KDM4E inh – JMJD2E (human) inhibition | B2RXH2 | JMJD2E catalytic domain, FDH-coupled NADH fluorescence (FDH is formaldehyde dehydrogenase) | Potency, µM (titrated, usually from 57.1 µM), for inactives: at the top dose activity change, negative = inhibition, hits mostly inhibitors | 230,000 compounds, 1.6% hits | AID 2147; active means well fitted inhibition curve with a large enough effect, not every such curve was filed as active; inconclusive means small, poorly fitted or top-dose-only effect, or another doubt; inactive means no such curve, though single readings can be large or run the other way;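 further: potency means the concentration at half of the fitted maximal effect; 0% = wells with enzyme and -100% = buffer wells without enzyme; nearly all actives have a fitted effect of over 50% in size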
Target sequence (B2RXH2 1-337 limits assumed): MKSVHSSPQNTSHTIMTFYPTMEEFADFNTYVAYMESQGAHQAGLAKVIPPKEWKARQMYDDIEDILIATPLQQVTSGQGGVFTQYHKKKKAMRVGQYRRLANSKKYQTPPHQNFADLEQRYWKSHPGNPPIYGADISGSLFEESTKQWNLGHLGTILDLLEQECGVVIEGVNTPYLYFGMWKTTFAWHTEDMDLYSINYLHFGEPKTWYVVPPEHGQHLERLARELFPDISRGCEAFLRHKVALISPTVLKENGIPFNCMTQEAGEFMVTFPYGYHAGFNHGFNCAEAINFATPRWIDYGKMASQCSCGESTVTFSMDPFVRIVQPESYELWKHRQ
NPSR antagonist – antagonists of human neuropeptide S receptor cAMP signaling. CHO-NPSR cells, cAMP TR-FRET, antagonist mode. Potency, µM (highest dose often 38.3 µM), for the others: at the top dose activity change, negative = inhibition, actives largely listed as inhibitors. 220,000 compounds, 1% hits. AID 1461; further: potency means the concentration at half of the fitted maximal effect; nearly all actives have a fitted effect of over 50% in size
Coupling enz – counter-screen for Giardia aldolase inhibitors: coupling enzyme system. coupling enzyme system counterscreen, AmpLite Red fluorescence. AID 2472. 290,000 compounds, 0.67% hits. activity change, negative = inhibition, % at 58.2 µM, hits read low; in the data active means activity change below about -30%
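Counterscreen lacking aldolase: glyceraldehyde-3-phosphate coupling-enzyme reagent preincubated 10 min at RT with compound (at 57.5 uM final), then substrate/coupling system with AmpLite Red added; fluorescence read at 525/598 nm after 20 min RT.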
GoLoco inh red – inhibitors of human Gai1-RGS12 GoLoco interaction (red fluorophore). P63096. Gai1:RGS12 GoLoco peptide FP, rhodamine, 10 min. Potency, µM (series often up to 61.6 µM), without a hit: top-dose activity, negative = inhibition, usual class: inhibitors. 230,000 compounds, 0.44% hits; active means well fitted inhibition curve with a large enough effect, not every such curve was filed as active; inactive means no such curve, though single readings can be large or run the other way; further: potency means the concentration at half of the fitted maximal effect; nearly all actives have a fitted effect of over 30% in size
Sfp inh – blocks B. subtilis Sfp PPTase activity; AID 1490; 310,000 compounds, 3.5% hits; Potency, µM, for inactives: largest response in the series, negative = inhibition, usual class: inhibitors; Biochemical Sfp PPTase activity, qHTS; Q9F4F7;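 further: the enzyme is Sfp with the accession as filed and its product quenches rhodamine fluorescence; potency means the concentration at half of the fitted maximal effect; 0% = enzyme reaction without inhibitor and -100% = no enzyme wells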
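Sfp 15 nM + cpd, 15 min RT; start w/ rhodamine-CoA 5 uM, BHQ-2-YbbR 12.5 uM (final); 50 mM Hepes pH 7.6, 10 mM MgCl2, 0.01% NP-40, 0.01% BSA; read 525/598 nm at 0 and 30 min.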
ALDH1A1 block – blocks purified human ALDH1A1 activity. 220,000 compounds, 7.3% hits. Potency, µM (highest dose often 75.3 µM), for the others: top-dose activity, negative = inhibition, hits mostly inhibitors. Purified ALDH1A1, NADH fluorescence, propionaldehyde substrate. P00352; active means well fitted inhibition curve with a large enough effect, not every such curve was filed as active; inconclusive means small, poorly fitted or top-dose-only effect, or another doubt; inactive means no such curve, though single readings can be large or run the other way;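 further: potency means the concentration at half of the fitted maximal effect; plate controls were no enzyme wells and a reference inhibitor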
Target sequence (P00352 whole entry, looked up): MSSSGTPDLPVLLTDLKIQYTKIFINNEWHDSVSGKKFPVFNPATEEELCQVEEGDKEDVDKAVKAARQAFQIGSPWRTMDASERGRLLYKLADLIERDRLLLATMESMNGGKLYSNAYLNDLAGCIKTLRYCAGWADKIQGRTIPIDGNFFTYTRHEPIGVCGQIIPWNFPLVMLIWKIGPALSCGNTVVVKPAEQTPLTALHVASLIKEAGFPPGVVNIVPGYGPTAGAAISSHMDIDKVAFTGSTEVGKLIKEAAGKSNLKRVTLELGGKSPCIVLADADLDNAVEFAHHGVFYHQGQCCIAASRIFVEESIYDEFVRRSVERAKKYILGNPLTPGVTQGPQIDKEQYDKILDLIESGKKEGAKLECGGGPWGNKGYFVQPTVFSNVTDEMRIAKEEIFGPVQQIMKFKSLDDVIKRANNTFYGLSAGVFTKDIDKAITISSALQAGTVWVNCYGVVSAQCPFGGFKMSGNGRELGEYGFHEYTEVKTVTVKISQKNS
An asterisk follows results filed as active; ? = inconclusive; nt = no result given; ! = not confirmed by another sample; [ ] = another dose, or the depositor's remark. Unless noted, the call rests on the fitted dose curve; in most records, active means well fitted curve in the direction sought with a large enough effect; inconclusive means small, poorly fitted or top-dose-only effect, or another doubt; inactive means no such curve, though single readings can be large; an effect the other way counts as inactive or inconclusive. Unless noted, on the % scale 0 is the no-effect control and ±100 the full control effect.

SMILES | KDM4E inh | NPSR antagonist | Coupling enz | GoLoco inh red | Sfp inh | ALDH1A1 block
Cc1ccc(-c2ccc(/C=C3/NC(=O)NC3=O)o2)cc1[N+](=O)[O-] | -1.6% | -23.2% | 0.4 | 11.2% | ? | 0.3%
O=C(CSc1cccc2cccnc12)NCc1ccco1 | ? | -1.2%[46.1 µM] | -12.3 | 5.2% | 79.4µM* | ?
CSc1nc(NCc2ccco2)c2sc3nc(C(C)C)c4c(c3c2n1)CC(C)(C)OC4 | ? | -5.0%[46.1 µM] | -4.6 | -11.1% | ? | ?
COC(=O)/C=C1\SC(=NC(=O)c2cccc(Cl)c2)NC1=O | 7.9% | -6.4%[46.1 µM] | 4.6 | 8.2% | 44.7µM* | ?
COc1ccc(/C(N)=N/OC(=O)c2ccco2)cc1 | -1.9% | 11.5% | -0.6 | 1.8% | -0.1% | 0.0%
Cc1oc2c(cc(NS(=O)(=O)c3ccc(C(C)C)cc3)c3ccccc32)c1C(=O)O | nt | nt | -11.8 | nt | -7.5% | nt
COc1ccc(/C=C2\Sc3ccc(C(=O)NCC4CCCO4)cc3N(C)C2=O)cc1 (stereo not given) | nt | nt | -1.3 | nt | 50.1µM* | nt
CC(C)C(NC=C1C(=O)OC(C)(C)OC1=O)C(=O)O (stereo not given) | -6.1% | 7.4%[46.1 µM] | -4.5 | -38.7% | -16.2% | 8.91µM*
CCOCC(=O)Nc1nnc(COc2ccc(Cl)cc2)s1 | 0.5% | -3.8%[7.67 µM] | 4.6 | -2.5% | 28.2µM* | 3.55µM*
CCOC(=O)c1sc(NC(=S)NC(=O)C23CC4CC(CC(C4)C2)C3)cc1C | 4.7% | -34.4% | -0.8 | -8.3% | 1.6% | -6.7%
COc1ccc(CCNC(=O)Cn2c(=O)n(-c3ccc(C)c(F)c3)c(=O)c3sccc32)cc1OC | -8.2% | 3.3% | 3.5 | 0.5% | -8.5% | 6.31µM*
CCCC1CC(=O)OC1(C)C(=O)CSc1n[nH]c(-c2ccccc2)n1 (stereo not given) | 1.6% | -27.8%[46.1 µM] | 2.5 | 6.0% | ? | 12.6µM*
COc1ccc(S(=O)(=O)Nc2nc3ccccc3nc2Nc2ccc3c(c2)OCO3)cc1 | -0.1% | -2.8% | 4.7 | 11.9% | 13.8% | ?
CN1C(=O)C(Cl)(Cl)C(=O)c2ccccc21 | ? | 15.5% | -74.8* | -5.2% | 2.51µM* | 0.398µM*
CCOC(=O)c1[nH]c2ccccc2c1NC(=S)Nc1cc(C)ccc1C | -10.3% | -36.1% | 0.1 | 2.5% | 39.8µM* | ?
COC(=O)c1cc(O)c(O)c(O)c1 | 15.8µM* | 9.6% | 2.2 | -1.7% | ? | -11.7%
Cc1ccccc1NS(=O)(=O)c1cc(C(=O)NCCC2=CCCCC2)ccc1Cl | -5.8% | -25.4%[46.1 µM] | 1.0 | -5.0% | 7.6% | 20µM*
Cc1c(C(=O)Nc2ccc(F)cc2)sc2ncn(CC(=O)N3CCCCC3)c(=O)c12 | nt | nt | 2.5 | nt | -7.7% | nt
Cc1ccc(NC2CCCN(C(=O)c3cccc(-c4ncc[nH]4)c3)C2)cc1C (stereo not given) | nt | nt | nt | nt | 5.4% | nt
CCCCc1ccc(C2C(C#N)=C(N)SC(N)=C2C#N)s1 | -28.8% | -5.1%[46.1 µM] | -26.2 | 198.9% | 56.2µM* | ?
COc1cc(N(C)C)c([N+](=O)[O-])cc1C(=O)N1CCN(Cc2ccccc2)CC1 | 5.4% | 2.8% | -0.8 | -7.2% | -5.1% | 10µM*
CCCN1CCC(=O)N(CCSc2ccc(NC(C)=O)cc2)CC1 | -2.3% | 25.5% | 2.6 | -9.9% | 5.9% | nt
O=C(/C=C/c1ccc(O)c(O)c1)OC(Cc1ccc(O)c(O)c1)C(=O)O (stereo not given) | 3.98µM* | nt | -9.5 | -38.1% | 79.4µM*! | -14.8%
Cc1cc(N=Cc2c(O)ccc3cc(Br)ccc23)no1 | ? | -31.6% | -13.9 | -13.5% | 6.5% | 1.78µM*
COc1ccc(-c2nc(N)n(C(=O)c3ccccc3Cl)n2)cc1 | 2.7% | -3.2% | 0.4 | -1.0% | 0.9% | -0.4%
SMILES | KDM4E inh | NPSR antagonist | Coupling enz | GoLoco inh red | Sfp inh | ALDH1A1 block
CC12OC1C1(O)CCCC1=CC2=O (stereo not given) | nt | nt | 6.4 | nt | 6.6% | nt
O=C1CC2(CCCC2)CC(=O)N1CCCCNCC1COc2ccccc2O1 (stereo not given) | nt | nt | nt | 9.4% | ? | ?
Cc1cc2c(C)nc(Cc3ccccc3)nc2o1 | 1.0% | 10.5%[46.1 µM] | 1.0 | 4.8% | 0.7% | 8.91µM*
C#CCNC(=O)C1=C[C@H](c2coc3ccccc3c2=O)[C@@H](CCCO)[C@H](OCC)O1 | 10.0% | 11.7% | 0.8 | -1.5% | 2.2% | ?
COc1ccc(/C=N/NC(=O)Cc2cccs2)cc1 | 1.5% | 4.3% | -1.2 | -6.8% | 9.7% | nt
CC(C)N(Cc1nc(-c2ccccc2)no1)C(=O)c1ccc(Cl)cc1 | -3.2% | ? | 2.6 | -4.4% | 0.0% | -0.1%
CCOc1ccc(NC(=O)c2ccc3c(=O)n4c(nc3c2)CCCCC4)cc1 | nt | nt | nt | nt | 4.6% | nt
CC(C)c1nnc(NC(=O)C2CCN(c3cnccn3)CC2)s1 | ? | 0.1%[46.1 µM] | 0.1 | -1.9% | 12.6% | 31.6µM*
CCOC(=O)C1CCN(C(=O)C2CCN(S(=O)(=O)N3CCC4(CC3)OCCO4)CC2)CC1 | nt | nt | 4.1 | nt | 12.3% | nt
C#CCSc1nccc(-c2nn(-c3ccc(C)cc3)ccc2=O)n1 | ? | 1.8%[46.1 µM] | 0.6 | 4.8% | 79.4µM* | ?
Cc1sc(NC(=O)c2ccco2)nc1-c1ccc2c(c1)CC(C)N2C(=O)C1CC1 (stereo not given) | ? | ? | -6.6 | 7.4% | -18.2% | ?
COc1ccc(/C=C/C(=O)c2cc3c(cc2N)OCO3)cc1 | 22.4µM* | -10.3% | -0.9 | 2.2% | ? | 1.2%
O=c1ccc(N=Nc2ccccc2)ccc1O | 5.62µM* | 47.5% | 5.0 | 2.9% | -10.4% | nt
Cc1onc(-c2ccccc2)c1C(=O)NC(=S)Nc1sc2c(c1C#N)CCC(C)C2 (stereo not given) | 1.1% | -29.5% | 1.9 | 15.2% | -5.8% | 2.24µM*
C[C@H](O)c1[nH]c2cc(F)ccc2c1[C@H](C)O | nt | nt | -0.9 | nt | -7.3% | nt
CNC(=O)NC(=O)C(C)OC(=O)c1c2c(nc3ccccc13)/C(=C/c1cccs1)CC2 (stereo not given) | ? | -3.5%[46.1 µM] | -9.4 | 9.1% | 31.6µM* | ?
CN(Cc1cccc2cnccc12)C(=O)CCc1nnc(CCc2ccccc2)o1 | -22.3% | -11.0% | 1.9 | 4.9% | -8.1% | 28.2µM*
Cc1onc(-c2ccccc2)c1C(=O)N/N=C/c1c(F)cccc1Cl | nt | nt | nt | nt | -1.9% | nt
CC(=O)O[C@]1(C(C)=O)CC[C@H]2[C@@H]3C=C(Cl)C4=CC(=O)CC[C@]4(C)[C@H]3CC[C@@]21C | -11.7% | 5.01µM* | 5.1 | 26.4% | -11.5% | ?
Cc1cc(=O)oc2c(CN3CCCC3)c(O)ccc12 | nt | nt | -0.7 | nt | 18.7% | nt
COc1ccc(S(=O)(=O)N2CCC(Cc3ccccc3)CC2)cc1NC(C)=O | nt | nt | 10.3 | nt | -6.8% | nt
